Assay outcomes from PubChem.
Shown are actives, neighbours in structure and some others; about 19% of the full set was active somewhere.
TDP1 cell noCPT: qHTS for Inhibitors of human tyrosyl-DNA phosphodiesterase 1 (TDP1): qHTS in cells in absence of CPT; Potency, µM (doses to about 46.2 µM), without a hit: at the top dose activity change, negative = growth inhibition, usual class: inhibitors; 15% of 420,000 active; DT40 Tdp1-/- hTDP1 cells, no CPT, ATP luminescence, 48 h; also: potency is read from the fitted curve at half-maximal effect; nearly all actives have a fitted effect of over 55% in size
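Growth kinetics read by CellTiter-Glo luminescence after ≥48 hr at 37 °C. Cells: DT40 Tdp1-/- stably carrying human TDP1, 400 per well, compound exposure in the absence of CPT (DMSO vehicle).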
HT1080 IDH1KD tx: toxicity to HT-1080 IDH1 knockdown cells (counter line); HT-1080 IDH1 knockdown viability, ATP luminescence, 48 h; Potency, µM (series often up to 46.1 µM), for inactives: at the highest dose activity, negative = toxicity, most hits filed as cytotoxic; 2% of 360,000 active;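 also: potency is read from the fitted curve at half-maximal effect; 0% = DMSO wells and -100% = cell-free medium wells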
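Cytotoxicity counter-line: IDH1KD HT-1080, 48 h, CellTiter-Glo. Curves classed by r2, magnitude and activity.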
HT1080NT lethal: kills 2HG-producing HT-1080-NT fibrosarcoma cells | HT-1080-NT fibrosarcoma viability, CellTiter-Glo ATP luminescence, 48 h | Potency, µM (top dose mostly 46.1 µM), for inactives: at the top dose activity, negative = less viability, usual class: cytotoxic | 1.6% of 360,000 active | AID 686970;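 also: NT is the 2HG producing partner of a matched IDH1 knockdown line; potency is read from the fitted curve at half-maximal effect; 0% = DMSO-treated cells and -100% = media-only wells without cells; nearly all actives have a fitted effect of over 55% in size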
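HT-1080-NT fibrosarcoma cells (2HG-overproducing), 750 cells/well in RPMI with 5% FBS, dosed after 2 h and incubated 48 h at 37C. CellTiter-Glo luminescence normalized to DMSO and no-cell wells; concentration-response curves fitted and classed.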
DT40 TDP1 CPT: growth inhibition of DT40 Tdp1-/-;hTDP1 cells with camptothecin (screen for TDP1 inhibitors); 12% of 420,000 active; Potency, µM (top dose mostly 46.2 µM), without a hit: top-dose activity change, negative = growth inhibition, actives largely listed as inhibitors; chicken DT40 Tdp1-/-;hTDP1 cells + 20 nM CPT, ATP luminescence, 48 h; also: potency is read from the fitted curve at half-maximal effect; nearly all actives have a fitted effect of over 55% in size
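Chicken DT40 Tdp1-/- cells complemented with human TDP1, 400 cells/well, exposed to compounds plus 20 nM camptothecin for at least 48 h at 37 C; viability read as ATP content by CellTiter-Glo luminescence.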
IL-1B inflam inh: inhibitors of inflammasome signaling (IL-1 beta secretion) | THP-1 LPS/ATP IL-1B secretion, AlphaLISA, 16 h; hits give low values | activity change, % at 57.5 µM | 4.7% of 360,000 active | AID 743279; in the data active = activity change below about -50%; inconclusive = mostly about -30% to -49%
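THP-1 cells pretreated 1 hr with compounds (up to 57.5 uM final), then stimulated with LPS (250 ng/mL final) plus ATP (1.25 mM final); secreted IL-1B measured by AlphaLISA after 16 hr, decreased signal indicating inhibition.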
Numbers without * were called inactive; ? = inconclusive; . = no result shown; [ ] = remark or other dose. Unless noted, calls follow the shape of the dose curve; as a rule, active = well fitted curve in the direction sought with a large enough effect; inconclusive = small, poorly fitted or top-dose-only effect, or another doubt; inactive = no such curve, though single readings can be large; an effect the other way counts as inactive or inconclusive. Unless noted, % is scaled to controls: 0 for no effect and ±100 for the full control effect.

SMILES	TDP1 cell noCPT	HT1080 IDH1KD tx	HT1080NT lethal	DT40 TDP1 CPT	IL-1B inflam inh
Cc1ccccc1Nc1cc(C(=O)NCc2cccs2)c2ccccc2n1	?	.	.	21µM*	.
O=C(c1ccc(Cl)c(S(=O)(=O)N2CCc3ccccc3C2)c1)N1CCN(c2ccccc2)CC1	?	-15%	-13%	3.7µM*	-11
CC(=O)N1CCN(c2ccc(NC(=O)C(C)Oc3ccc(Cl)cc3Cl)cc2)CC1 (stereo unspecified)	21µM*	1%	1%	?	-16
CCCCOc1ccc(CNC(=O)c2cnc3sc(N4CCC(C)CC4)nn3c2=O)cc1	?	.	.	-9%	.
CN1CCN(S(=O)(=O)c2ccc(Nc3cccc(Cl)c3)c([N+](=O)[O-])c2)CC1	23µM*	-12%	-10%	?	-8
COCCN(Cc1cc2cc(C)cc(C)c2nc1Cl)C(=O)Nc1ccccc1	3.3µM*	7.1µM*	10µM*	4.6µM*	38
CCCCNc1ccc2c(c1)C1CC2CCN1C(=O)OCc1ccccc1 (stereo unspecified)	?	-26%	-10%	?	-20
CSc1nc(NC(C)=O)nc(C)c1Br	-21%	20%	10%	-18%	-1
COc1ccc2c(c1)c(C(O)CN1CCC(Cc3ccccc3)CC1)c(C)n2C (stereo unspecified)	?	-1%	-3%	?	-90*
C=CC[C@H](CC(=O)N(CCO)Cc1ccccc1)C(=O)N[C@H](COC(=O)[C@H](CC=C)CC(=O)OC(C)(C)C)Cc1c[nH]c2ccccc12	?	?	?	?	-60*
COc1cccc(-c2cnc(C(O)c3cc(C)cc(C)c3)[nH]2)c1 (stereo unspecified)	?	10%	11%	?	23
Cc1nn(-c2ccccc2)c(Cl)c1C(=O)NCCCCNC(=O)c1c(C)nn(-c2ccccc2)c1Cl	-5%	1%	1%	4%	-14
COc1ccc(OC)c(NC(=O)CN(C)CC(=O)Nc2ccccc2Br)c1	?	6%	-1%	-5%	13
COc1cc(OC)cc(-c2cc3cc4c(cc3cn2)OCO4)c1	0.52µM*	0.58µM*	0.92µM*	0.65µM*	36
O=C(Nc1ccc(Cl)c(Cl)c1)Oc1ccc(NC(=O)c2ccco2)cc1	26µM*	-24%	-19%	?	-88*
CN(Cc1ccccc1)C(=O)c1ccc2c(c1)NC(=O)C(N1CCOCC1)S2 (stereo unspecified)	?	-5%	-4%	?	22
O=C(O)/C=C/C(=O)Nc1ccc(OC(F)(F)Cl)cc1	-19%	8%	15%	24%	-5
COC(=O)c1c(N)sc(C(=O)NCCc2ccccc2)c1C	?	-17%	-15%	?	40
C=CC[C@@H](CC(=O)N[C@@H](CO)Cc1ccccc1)C(=O)N[C@H](COC(=O)[C@@H](CC=C)Cc1ccc(F)cc1)Cc1c[nH]c2ccccc12	?	-3%	0%	?	-13
CCCn1c(NC(=O)c2ccccc2Br)nc2ccccc21	23µM*	?	-17%	?	5
Cc1ccc(CNC(=O)CCCCCn2c(=O)c3sccc3n(CC(=O)Nc3c(C)cc(C)cc3C)c2=O)cc1	5%	.	.	11%	.
CCc1nc2c(OCc3ccccc3)cccn2c1N(C)C(C)=O	-2%	28%	?	-2%	1
CCN(C1CCCCC1)S(=O)(=O)c1ccc(S(=O)(=O)NCc2ccncc2)cc1	9.2µM*	?	?	7.3µM*	?
O=C(Nc1ccc(S(=O)(=O)NCc2ccco2)cc1)c1ccc2ccccc2n1	21µM*	0%	-4%	?	-11
CN(CC(=O)Nc1cccc(F)c1)C(=O)c1cc(S(=O)(=O)N2CCN(c3ccccc3)CC2)ccc1Cl	13µM*	-14%	2%[9.24 µM]	16µM*	-27
